Measurements reported in ChEMBL document CHEMBL3988442, “University of Dundee, Small-Polar-MMV Screening Library” (2021).

Each molecule was assayed against AMP-activated protein kinase, AMPK (Homo sapiens) (UniProt P54646+O43741+P54619+Q9UGJ0+Q9Y478+Q13131+Q9UGI9) (assay: AMP-dependent Kinase enzyme assay. An in vitro enzyme assay that detects ADP turnover that is directly proportional to AMPK activity. This uses naive AMPK that is activated during the assay with MK-8722). Conditions: 30 µM.
Assay type: functional
Design: scale not given: direction of the effect not stated beside the values

| Structure (SMILES) | Percent Effect [%] |
| --- | --- |
| CCc1ncc2c(n1)CN(c1cc(N3CCN(C)CC3)nc(N)n1)C2 | -137 |
| Cc1ncc(C(=O)N2CCOC(C(=O)N3CCCCC3)C2)c(C)n1 (stereo not given) | -4.59 |
| COc1ccc(-c2cccc3c2OC(CN)C3)cc1F (stereo not given) | 0.444 |
| CC(C)OCCN1CCC(Nc2ncc(Br)cn2)CC1 | 10.5 |
| Cn1cc(CN2CCOC(Cc3cccc(F)c3)C2)cn1 (stereo not given) | 4.61 |
| Cc1ccc(NC(=O)NCCn2cnc(C)c(C)c2=O)cc1F | 1.89 |
| Cc1cc(N2Cc3cnn(CCO)c3C2)nc(-c2ccccc2O)n1 | 28.4 |
| Fc1ccc(C2(CNCC(F)F)CCOC2)cc1 (stereo not given) | 3.05 |
| Cc1nc(O)cc(C2(C)CCCNC2)n1 (stereo not given) | 19.4 |
| CC(CNC(=O)c1cc(Cn2cnc3ccccc32)[nH]n1)N1CCCC1 (stereo not given) | -5.09 |
| COC(CNC(=O)c1ccc(NC(C)=O)cc1)c1cccc(Cl)c1 (stereo not given) | 1.2 |
| COc1ncc(NCc2cccc(C#N)c2)cc1C(N)=O | 8.6 |
| Cc1cc(C[S+]([O-])Cc2ccccc2F)on1 (stereo not given) | 6.4 |
| O=C(O)c1ccn(-c2cccc(NC(=O)c3ccccc3Cl)c2)n1 | 0.768 |
| CC1(c2ncc(CN3CCSCC3)cn2)CCCCO1 (stereo not given) | -1.61 |
| CC(C)OCCCNC(=O)CN1CCN(c2nccs2)C(C)C1 (stereo not given) | 13.6 |
| CN(Cc1nc(N)nc(N(C)C)n1)Cc1cccc2ccccc12 | -3.23 |
| Cc1ccc(OCCN(C)C2CCOC2=O)cc1 (stereo not given) | 0.0432 |
| Cc1nc(NCc2cccnc2)cc(C2COCCN2)n1 (stereo not given) | 3.04 |
| CC(C(=O)NC1(C#N)CCCCC1)N1CCc2c(ncn2C2CC2)C1 (stereo not given) | -1.93 |

| Structure (SMILES) | Percent Effect [%] |
| --- | --- |
| CCc1nnc(Nc2cc(C)nc(C3CN(C(=O)C(C)C)CCO3)c2)s1 (stereo not given) | -1.78 |
| O=C(COC1CCCC1)NCc1ccc(O)c(F)c1 | 8.07 |
| N#Cc1c(N)nc2c(c1-c1c[nH]nc1C1CCCCC1)CC(N)CC2 (stereo not given) | 23.9 |
| CN(Cc1ccccc1)S(=O)(=O)N1C[C@@H](C(=O)O)[C@H](C2CC2)C1 | 3.92 |
| CC(c1nc(C2CC2)no1)N1CCc2c(ncn2C2CC2)C1 (stereo not given) | 11.4 |
| Cc1ncc(C(=O)N2CCOC(C(=O)N3CCCCCC3)C2)c(C)n1 (stereo not given) | -3.31 |
| Cc1ccc(CNC(=O)NCc2ccco2)s1 | 2.27 |
| CCC(Nc1ccc(CCN2CCCCC2)cc1)C(N)=O (stereo not given) | -12.9 |
| CN(Cc1nncn1C)C(=O)c1cc(COc2ccccc2)[nH]n1 | -7.68 |
| Cc1cnn(C2CN(Cc3nc4cc(Cl)ccc4n3C)C2)c1 | -6.13 |
| CC(O)c1cnn(-c2ccccc2)c1 (stereo not given) | 12.6 |
| COc1ccccc1Oc1ncccc1CNC(=O)C1COC(=O)N1 (stereo not given) | -13.1 |
| CN(CC(=O)NCC1CCCCC1)S(=O)(=O)c1cccnc1 | -4.46 |
| CCCc1nnc(N2CCC(N3CCCC(O)C3)CC2)o1 (stereo not given) | 4.12 |
| CN(C)C(=O)CN1CCCC(c2nccnc2-c2cccc(Cl)c2)C1 (stereo not given) | 19.9 |
| COc1c(C)cnc(CN2CCn3c(nnc3C(C)C)C2)c1C | 22 |
| COc1cccc(CC2CCCN2Cc2nccn2C)c1 (stereo not given) | -2.19 |
| CN1CCN(CCOc2ccc(NC(=O)c3ccoc3)cc2)CC1 | -4.02 |
| c1csc(-c2noc(C3CNC3)n2)c1 | 8.02 |
| CSCCC(NC(=O)c1ccco1)C(=O)N(C)Cc1ccsc1 (stereo not given) | -5.54 |
